This note sets out measurements from PubChem BioAssay (EPA / NIEHS).

Inconclusive results are not listed. The source made the active and inactive calls. How the source made its calls, unless noted: active means hit-call score of the fitted dose curve at least 0.9, where 1 is the maximum; inactive means score below 0.9.

Test [1] can be described thus: ATG_PBREM_CIS: Attagene CIS-FACTORIAL HepG2 Assay for human Phenobarbital-responsive Enhancer Module (PBREM) (AID 2282955). Particulars: HepG2 PBREM cis-reporter, Attagene multiplexed transcription; actives raise or lower the signal. Summed up: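 Cells were transfected with cis-element reporter units and treated for 24 h, after which RNA was extracted and reporter transcripts measured by RT-PCR and capillary electrophoresis.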

Test [2] addresses Paired box protein Pax-6 (Homo sapiens) (UniProt P26367). The test can be described thus: ATG_Pax6_CIS: Attagene CIS-FACTORIAL HepG2 Assay for human Paired Box 6 (PAX6) (AID 2282956). Particulars: HepG2 CIS-FACTORIAL PAX6 reporter transcription, RNA readout; actives raise or lower the signal. Summed up: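 After twenty-four hours of chemical exposure, transfected HepG2 cells are harvested for RNA. Cis-promoter reporter transcripts are amplified, fluorescently labelled and sized by capillary electrophoresis, with gain and loss of signal scored against DMSO.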

A short description of test [3]: ATG_PXRE_CIS: Attagene CIS-FACTORIAL HepG2 Assay for human Pregnane X Receptor Element (PXRE) (AID 2282957). The note with it: HepG2 Attagene CIS-FACTORIAL PXRE reporter, mRNA; actives raise or lower the signal. Summed up:
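HepG2 cells transiently transfected with cis-element-driven multiplexed reporter units; after 24 h chemical exposure, reporter mRNA measured by RT-PCR, 6-FAM labelling, HpaI digestion and capillary electrophoresis. Bidirectional fitting relative to DMSO.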

A short description of test [4]: ATG_PPRE_CIS: Attagene CIS-FACTORIAL HepG2 Assay for human Peroxisome Proliferator-activated Response Element (PPRE) (AID 2282958). Particulars: HepG2 PPRE cis-element reporter, Attagene transcription factor profiling; actives raise or lower the signal. Summed up: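 In this cell-based multiplex, a PPRE cis element drives a reporter sequence in transiently transfected HepG2 cells. Following 24 h treatment, labeled cDNA amplicons are sized and quantified by capillary electrophoresis, with DMSO defining baseline.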

Test [5] in a line: ATG_RORE_CIS: Attagene CIS-FACTORIAL HepG2 Assay for human RAR-related Orphan Receptor Element (RORE) (AID 2282959). Particulars: HepG2 Attagene cis-factorial RORE reporter, mRNA; actives raise or lower the signal. Summed up: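 Endogenous factor activity at a cis response element is read as reporter transcript levels in HepG2 cells, 24 h post-dose. Transcripts are quantified by RT-PCR with capillary electrophoresis, and data fitted in both directions against DMSO.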

Test [6] in a line: ATG_Sox_CIS: Attagene CIS-FACTORIAL HepG2 Assay for human SRY-box transcription factor (SOX) (AID 2282960). The note with it: HepG2 Attagene cis-factorial SOX reporter, mRNA; actives raise or lower the signal. Summed up: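 Measures mRNA induction of a SOX1-associated reporter in HepG2 after 24 h dosing. Fluorescently labelled RT-PCR fragments are separated by capillary electrophoresis, and gain or loss relative to DMSO control is fitted.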

The target of test [7] is Transcription factor Sp1 (Homo sapiens) (UniProt P08047). The test can be described thus: ATG_Sp1_CIS: Attagene CIS-FACTORIAL HepG2 Assay for human Specificity Protein 1 (Sp1) (AID 2282961). The note with it: HepG2 Sp1 cis-reporter transcription, actives raise or lower the signal. Summed up: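 Cells: HepG2, transiently transfected with cis-regulated multiplexed reporters. Exposure: 24 h. Detection: reporter transcripts amplified, fluorescently labeled, restriction-digested and sized by capillary electrophoresis. Analysis: bidirectional fit relative to DMSO.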
Sequence of Transcription factor Sp1 (Homo sapiens) (P08047 whole entry, looked up): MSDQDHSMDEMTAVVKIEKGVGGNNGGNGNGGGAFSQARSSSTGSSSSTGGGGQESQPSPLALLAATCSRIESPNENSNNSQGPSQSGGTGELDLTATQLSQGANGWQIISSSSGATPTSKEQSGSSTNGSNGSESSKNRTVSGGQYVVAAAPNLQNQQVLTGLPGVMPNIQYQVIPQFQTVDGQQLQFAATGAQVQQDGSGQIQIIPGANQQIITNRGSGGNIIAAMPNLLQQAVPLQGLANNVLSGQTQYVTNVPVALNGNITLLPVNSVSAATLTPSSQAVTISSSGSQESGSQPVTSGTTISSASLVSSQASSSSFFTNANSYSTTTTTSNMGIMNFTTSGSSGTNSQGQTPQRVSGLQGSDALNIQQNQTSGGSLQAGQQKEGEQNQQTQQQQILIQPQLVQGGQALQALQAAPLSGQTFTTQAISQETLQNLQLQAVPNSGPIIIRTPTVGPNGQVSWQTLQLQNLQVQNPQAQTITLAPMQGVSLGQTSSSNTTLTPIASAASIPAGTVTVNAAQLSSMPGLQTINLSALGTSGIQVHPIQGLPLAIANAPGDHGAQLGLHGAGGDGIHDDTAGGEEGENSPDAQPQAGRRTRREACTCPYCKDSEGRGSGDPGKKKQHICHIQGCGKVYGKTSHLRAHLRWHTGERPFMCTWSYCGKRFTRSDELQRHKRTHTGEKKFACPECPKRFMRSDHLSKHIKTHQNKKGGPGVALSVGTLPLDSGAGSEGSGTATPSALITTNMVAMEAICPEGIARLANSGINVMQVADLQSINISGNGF

The nature of test [8]: ATG_SREBP_CIS: Attagene CIS-FACTORIAL HepG2 Assay for human Sterol Regulatory Element Binding (SREBP) (AID 2282962). The note with it: HepG2 Attagene cis-factorial SREBP reporter, mRNA; actives raise or lower the signal. Summed up:
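Twenty-four hours after chemical dosing of transfected HepG2 cultures, reporter RNA was converted to cDNA, amplified, end-labelled with 6-FAM and resolved by capillary electrophoresis. Responses were fitted relative to DMSO.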

Test [9] deals with Signal transducer and activator of transcription 3 (Homo sapiens) (UniProt P40763). The test can be described thus: ATG_STAT3_CIS: Attagene CIS-FACTORIAL HepG2 Assay for human Signal Transducer and Activator of Transcription 3 (STAT3) (AID 2282963). The note with it: HepG2, Attagene cis-factorial STAT3 reporter transcription; actives raise or lower the signal. In outline: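 Endogenous STAT3-responsive cis-element activity was read in transiently transfected HepG2 cells after 24 h treatment. Reporter transcripts were quantified via RT-PCR and capillary electrophoresis, with DMSO as negative control and bidirectional curve fitting.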
Sequence of Signal transducer and activator of transcription 3 (Homo sapiens) (P40763 whole entry, looked up): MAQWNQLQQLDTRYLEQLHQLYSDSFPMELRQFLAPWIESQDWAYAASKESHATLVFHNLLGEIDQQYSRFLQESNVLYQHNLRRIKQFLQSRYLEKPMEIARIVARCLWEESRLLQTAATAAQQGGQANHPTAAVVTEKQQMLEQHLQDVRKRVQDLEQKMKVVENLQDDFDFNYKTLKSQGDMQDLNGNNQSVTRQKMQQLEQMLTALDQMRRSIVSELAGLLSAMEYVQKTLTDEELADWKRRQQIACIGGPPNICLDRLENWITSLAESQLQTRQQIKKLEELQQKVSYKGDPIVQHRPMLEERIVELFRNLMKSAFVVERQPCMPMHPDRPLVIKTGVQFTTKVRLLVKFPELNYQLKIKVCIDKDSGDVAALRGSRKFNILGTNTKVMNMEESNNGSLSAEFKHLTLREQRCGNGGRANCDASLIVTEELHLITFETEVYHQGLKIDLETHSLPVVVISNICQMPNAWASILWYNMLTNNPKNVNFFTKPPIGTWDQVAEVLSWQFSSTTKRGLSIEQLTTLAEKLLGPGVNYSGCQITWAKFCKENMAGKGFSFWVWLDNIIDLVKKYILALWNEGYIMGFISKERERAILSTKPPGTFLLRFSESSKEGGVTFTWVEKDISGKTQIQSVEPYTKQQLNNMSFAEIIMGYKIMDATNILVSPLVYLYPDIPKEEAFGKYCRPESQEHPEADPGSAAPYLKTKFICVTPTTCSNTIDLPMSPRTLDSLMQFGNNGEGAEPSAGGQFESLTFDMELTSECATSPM

Test [10] is described as follows: ATG_TA_CIS: Attagene CIS-FACTORIAL HepG2 Assay for human TA Basal Promoter (AID 2282964). Particulars: HepG2 Attagene CIS-factorial TA basal promoter reporter; actives raise or lower the signal. Summed up:
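Read-out: fluorescent reporter-transcript fragments resolved by capillary electrophoresis after RT-PCR and HpaI digestion. Source: HepG2 cells carrying transiently transfected multi-reporter cis constructs, treated 24 h. Endpoint fitted bidirectionally relative to DMSO.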

Test [11] can be described thus: ATG_TCF_b_cat_CIS: Attagene CIS-FACTORIAL HepG2 Assay for human T-Cell-Factor with beta-catenin (TCF/b-cat) (AID 2282965). The note with it: HepG2 TCF/beta-catenin cis-reporter transcription, actives raise or lower the signal. In outline: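 Endogenous transcription factor activity is captured through cis-promoter reporter constructs transiently introduced into human HepG2 liver cells. Induced reporter mRNA is measured after 24 h and fitted bidirectionally relative to DMSO.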

The nature of test [12]: ATG_TAL_CIS: Attagene CIS-FACTORIAL HepG2 Assay for human TAL Basal Promoter (AID 2282966).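 Further: background control endpoint measuring basal TAL promoter reporter mRNA not a specific factor.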 Particulars: HepG2 Attagene cis-factorial TAL promoter reporter; actives raise or lower the signal. Summed up: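 HepG2 cells transiently transfected with multiplexed cis-promoter reporter units, dosed 24 h. Reporter mRNA quantified by RT-PCR, 6-FAM labelling, HpaI digestion and capillary electrophoresis; TAL basal promoter serves as background control, fitted bidirectionally versus DMSO.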

Test [13] in a line: ATG_VDRE_CIS: Attagene CIS-FACTORIAL HepG2 Assay for human Vitamin D Receptor Element (VDRE) (AID 2282968). Particulars: HepG2 VDRE cis-reporter transcription, actives raise or lower the signal. Summed up: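 Reporter mRNA induction, quantified by capillary electrophoresis of fluorescently labelled RT-PCR products, was read 24 h after dosing HepG2 cells carrying transiently transfected cis-regulated reporter units; gain or loss relative to DMSO.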

Test [14] addresses Nuclear receptor subfamily 1 group I member 3 (Homo sapiens) (UniProt Q14994). The test can be described thus: ATG_CAR_TRANS: Attagene TRANS-FACTORIAL HepG2 Assay for human Constitutive Androstane Receptor (CAR) (AID 2282969; active means hit-call score of the fitted dose curve at least 0.9, where 1 is the maximum;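 further: activators raise reporter mRNA above DMSO so AC50 marks induction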). The note with it: HepG2 Attagene TRANS-FACTORIAL CAR reporter. Summed up:
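Readout is reporter mRNA induction, quantified by fluorescent primer extension and capillary electrophoresis after RT-PCR. Cells were HepG2 transiently carrying chimeric NR-Gal4 constructs with GAL4-UAS reporters, treated for 24 h; activity scored upward from DMSO.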

Test [15] has as its target Estrogen receptor (Homo sapiens) (UniProt P03372). The test can be described thus: ATG_ERa_TRANS: Attagene TRANS-FACTORIAL HepG2 Assay for human Estrogen Receptor alpha (ERa) (AID 2282970; active means hit-call score of the fitted dose curve at least 0.9, where 1 is the maximum). Particulars: HepG2 Attagene TRANS ERa GAL4 reporter, mRNA. In outline:
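HepG2 cells transiently transfected with multiplexed GAL4-UAS reporter units read out chimeric NR-Gal4 activity. After 24 h compound exposure, reporter mRNA was quantified by RT-PCR, 6-FAM labeling, HpaI digestion and capillary electrophoresis, relative to DMSO.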

Test [16] deals with X-box-binding protein 1 (Homo sapiens) (UniProt P17861). The test can be described thus: ATG_Xbp1_CIS: Attagene CIS-FACTORIAL HepG2 Assay for human X-box Binding Protein 1 (XBP1) (AID 2282972). The note with it: HepG2 XBP1 cis-element reporter, Attagene multiplex; actives raise or lower the signal. Summed up: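 After a 24-hour chemical exposure of HepG2 cells carrying cis-regulated reporters, reporter mRNA levels are assessed. Quantification uses RT-PCR, 6-FAM labelling and capillary electrophoresis. Gain- or loss-of-signal is fitted against DMSO.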
Sequence of X-box-binding protein 1 (Homo sapiens) (P17861 whole entry, looked up): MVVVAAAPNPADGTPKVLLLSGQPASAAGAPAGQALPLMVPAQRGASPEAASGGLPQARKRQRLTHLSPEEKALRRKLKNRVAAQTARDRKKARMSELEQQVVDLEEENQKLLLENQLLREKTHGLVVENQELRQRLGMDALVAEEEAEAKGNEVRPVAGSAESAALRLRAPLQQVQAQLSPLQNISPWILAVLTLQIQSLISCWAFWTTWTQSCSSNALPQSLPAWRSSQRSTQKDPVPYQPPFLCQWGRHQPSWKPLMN

The nature of test [17]: ATG_M_19_TRANS: Attagene TRANS-FACTORIAL HepG2 Assay for M19 Transcription Factor (Internal Marker) (AID 2282974; active means hit-call score of the fitted dose curve at least 0.9, where 1 is the maximum). Particulars: HepG2 Attagene TRANS-FACTORIAL M19 internal marker reporter. Summed up:
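Reporter mRNA induction was measured in transfected HepG2 cells 24 h after dosing. Endpoint fitted upward relative to DMSO and serves as a background control within the multiplexed TRANS panel.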

Test [18] is described as follows: ATG_TGFb_CIS: Attagene CIS-FACTORIAL HepG2 Assay for human Transforming Growth Factor (TGF) (AID 2282967). The note with it: HepG2 Attagene CIS TGFb reporter, mRNA transcription; actives raise or lower the signal. Summed up: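 Transient MRTU transfection of HepG2 (FuGene 6). Dose 24 h. TriZol RNA, oligo(dT) RT, PCR, 6-FAM primer extension, HpaI cut, CE. Bidirectional fit, DMSO = baseline.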

Test [19] concerns the target Steroid hormone receptor ERR1 (Homo sapiens) (UniProt P11474). The test can be described thus: ATG_ERRa_TRANS: Attagene TRANS-FACTORIAL HepG2 Assay for human Estrogen-Related Receptor alpha (ERRa) (AID 2282971; active means hit-call score of the fitted dose curve at least 0.9, where 1 is the maximum). The note with it: HepG2 Attagene TRANS reporter, ERRa transactivation. Summed up:
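HepG2 cells transiently transfected with GAL4-UAS reporter units and chimeric NR-Gal4 constructs; after 24 hour compound incubation, reporter mRNA quantified by RT-PCR, fluorescent labelling and capillary electrophoresis, gain of signal versus DMSO.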

A short description of test [20]: ATG_GAL4_TRANS: Attagene TRANS-FACTORIAL HepG2 Assay for GAL4 (Internal Marker) (AID 2282976; active means hit-call score of the fitted dose curve at least 0.9, where 1 is the maximum). Particulars: HepG2 Attagene TRANS GAL4 internal marker reporter. Summed up: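 Background-control readout: GAL4-UAS reporter transcript in transiently transfected HepG2 cells after 24 h compound exposure. Measured by RT-PCR, 6-FAM primer extension, HpaI digest and capillary electrophoresis; gain-of-signal fit versus DMSO.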

Sequence of Paired box protein Pax-6 (Homo sapiens) (P26367 whole entry, looked up): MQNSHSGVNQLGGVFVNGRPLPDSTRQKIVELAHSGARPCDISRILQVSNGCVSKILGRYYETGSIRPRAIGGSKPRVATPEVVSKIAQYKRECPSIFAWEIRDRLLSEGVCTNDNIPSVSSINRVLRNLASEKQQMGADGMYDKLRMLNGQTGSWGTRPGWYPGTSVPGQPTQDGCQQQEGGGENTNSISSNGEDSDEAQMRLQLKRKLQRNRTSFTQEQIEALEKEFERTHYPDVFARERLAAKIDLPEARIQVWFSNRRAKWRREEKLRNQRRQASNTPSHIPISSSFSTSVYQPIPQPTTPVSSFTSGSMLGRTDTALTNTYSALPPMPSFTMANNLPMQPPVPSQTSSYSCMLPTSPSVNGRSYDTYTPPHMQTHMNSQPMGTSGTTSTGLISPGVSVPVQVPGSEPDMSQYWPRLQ
Sequence of Estrogen receptor (Homo sapiens) (P03372 whole entry, looked up, the tested form may be a part): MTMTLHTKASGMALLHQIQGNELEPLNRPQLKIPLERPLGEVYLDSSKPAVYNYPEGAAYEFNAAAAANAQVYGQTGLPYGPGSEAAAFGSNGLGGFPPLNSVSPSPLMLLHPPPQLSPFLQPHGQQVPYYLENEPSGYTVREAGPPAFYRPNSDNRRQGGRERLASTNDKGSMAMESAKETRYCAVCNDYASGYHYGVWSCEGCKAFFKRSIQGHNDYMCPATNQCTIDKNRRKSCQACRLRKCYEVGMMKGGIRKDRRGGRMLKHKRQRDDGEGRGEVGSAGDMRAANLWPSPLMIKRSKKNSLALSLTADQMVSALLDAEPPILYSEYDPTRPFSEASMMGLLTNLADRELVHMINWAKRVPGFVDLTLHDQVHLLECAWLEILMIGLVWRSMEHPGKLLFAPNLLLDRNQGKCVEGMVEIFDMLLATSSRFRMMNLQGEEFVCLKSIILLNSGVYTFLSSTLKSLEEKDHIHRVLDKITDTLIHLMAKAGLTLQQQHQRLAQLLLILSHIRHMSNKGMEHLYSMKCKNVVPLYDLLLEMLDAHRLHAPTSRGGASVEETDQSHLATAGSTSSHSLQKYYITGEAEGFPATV
Sequence of Nuclear receptor subfamily 1 group I member 3 (Homo sapiens) (Q14994 whole entry, looked up, the tested form may be a part): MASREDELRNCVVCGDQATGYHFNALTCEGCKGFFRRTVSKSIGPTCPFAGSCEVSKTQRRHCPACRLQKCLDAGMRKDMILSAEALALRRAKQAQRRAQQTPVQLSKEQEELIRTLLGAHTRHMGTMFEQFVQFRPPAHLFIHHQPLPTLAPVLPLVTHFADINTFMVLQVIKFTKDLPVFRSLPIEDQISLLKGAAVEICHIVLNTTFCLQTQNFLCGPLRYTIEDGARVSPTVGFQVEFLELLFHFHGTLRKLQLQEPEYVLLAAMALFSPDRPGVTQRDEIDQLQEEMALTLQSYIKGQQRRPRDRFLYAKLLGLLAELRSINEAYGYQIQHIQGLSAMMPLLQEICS
Sequence of Steroid hormone receptor ERR1 (Homo sapiens) (P11474 whole entry, looked up, the tested form may be a part): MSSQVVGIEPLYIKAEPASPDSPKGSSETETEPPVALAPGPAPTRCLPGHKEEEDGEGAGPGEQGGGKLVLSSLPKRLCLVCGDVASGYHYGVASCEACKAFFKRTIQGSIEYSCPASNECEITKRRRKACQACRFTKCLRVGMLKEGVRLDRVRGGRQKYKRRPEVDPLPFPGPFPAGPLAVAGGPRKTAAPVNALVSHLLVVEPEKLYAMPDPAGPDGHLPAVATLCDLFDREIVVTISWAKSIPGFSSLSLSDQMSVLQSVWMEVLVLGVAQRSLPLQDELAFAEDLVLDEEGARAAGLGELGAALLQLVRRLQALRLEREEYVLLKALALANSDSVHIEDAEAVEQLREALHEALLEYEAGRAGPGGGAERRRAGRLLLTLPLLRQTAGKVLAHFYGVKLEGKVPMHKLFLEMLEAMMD

As usually defined, the AC50 is the concentration at which the activity in the assay is half-maximal. As to `C=CCOC(=O)/C=C\C(=O)OCC=C`, the outcome in [1], in test [4], in test [7], in test [8], in test [9] and in [10] was inactive. In addition, the compound was called inactive in test [12], in test [14], in [15] and in [17]. Also, the AC50 in test [2] is 26 µM (active); in test [3] it was 20.1 µM (active); in [5] it was 11.3 µM (active); in test [6], 27.6 µM (active); in test [11], 15.1 µM (active); in test [13], 27 µM (active). In addition, the concentration at half-maximal activity (AC50) in test [16] was 26.5 µM (active).
For the compound `C=CCCCCCCCCC(=O)OCC`, the result in test [1], in [2], in test [3], in test [4], in test [5] and in test [6] was inactive. The compound was called inactive in test [7], in test [8], in test [9], in [10], in test [11] and in test [12]. In addition, the call in test [13], in test [15], in test [19], in test [16] and in test [20] was inactive. Further, the AC50 in [18] is 0.332 µM (active).
Consider `CC(=O)OC/C=C(C)/C=C/C=C(C)/C=C/C1=C(C)CCCC1(C)C`, for which the outcome in test [1], in test [4], in test [5], in test [9], in test [10] and in test [12] was inactive. Besides, the compound was classed as inactive in test [15], in test [16], in [17] and in test [20]. The AC50 is 72.2 µM (active) in test [2]; 0.426 µM (active) in [3]; 138 µM (active) in [6]; 172 µM (active) in test [7]; 100 µM (active) in test [8]; 100 µM (active) in [11]. Besides, the AC50 in test [13] is 0.946 µM (active).
As to `NC(=O)c1cccnc1`, the outcome in test [1], in [2], in test [4], in test [5], in test [6] and in test [7] was inactive. For the same compound, the compound was called inactive in test [8], in test [9], in [10], in [11], in test [12] and in [18]. Also, the call in [13], in [15], in [16], in test [17] and in [20] was inactive. For the same compound, the half-maximal activity concentration (AC50) in [3] is 32.3 µM (active).
Turning to `CCCCCCCCCC(=O)OCC`, the result in test [1], in test [2], in test [3], in test [4], in test [5] and in test [6] was inactive. Further, the result in test [7], in test [8], in [9], in test [10], in [11] and in test [12] was inactive. Also, the call in test [18], in test [15], in [16] and in test [20] was inactive. In [13], the AC50 was 44.1 µM (active).
As to `CCCCC(CC)COCCO` (configuration not stated), the outcome in test [1], in test [2], in [3], in [4], in test [5] and in test [6] was inactive. Moreover, the compound was classed as inactive in test [7], in test [8], in test [9], in test [10], in test [11] and in test [12]. Further, the compound was classed as inactive in [18], in [13], in test [14], in test [15], in [16] and in test [20].
`CCCCCCOc1ccc(O)cc1`: the result in test [1], in [4], in [5], in test [6], in [7] and in [8] was inactive. The compound was called inactive in [9], in test [12], in [18], in test [16] and in test [17]. Besides, the AC50 in [2] was 33.4 µM (active); in test [3] it was 5.85 µM (active); in test [10], 39.2 µM (active); in test [11], 20.5 µM (active); in test [13], 33.4 µM (active); in test [15], 2.85 µM (active).
